In PubChem BioAssay (EPA / NIEHS):
Records with an inconclusive call do not appear. The source made the active and inactive calls. Rule for the calls: active = hit-call score of the fitted dose curve at least 0.9, where 1 is the maximum; inconclusive = response in the unintended direction; inactive = score below 0.9.

target: human Thyroid Receptor Alpha (TRa), THRA (gene 7067) (UniProt P10827); test: NVS_NR_hTRa_Antagonist: NovaScreen (NVS) Nuclear Receptor Binding Assay for human Thyroid Receptor Alpha Antagonism (TRa) (AID 2283362)
Sequence (P10827 whole entry, looked up): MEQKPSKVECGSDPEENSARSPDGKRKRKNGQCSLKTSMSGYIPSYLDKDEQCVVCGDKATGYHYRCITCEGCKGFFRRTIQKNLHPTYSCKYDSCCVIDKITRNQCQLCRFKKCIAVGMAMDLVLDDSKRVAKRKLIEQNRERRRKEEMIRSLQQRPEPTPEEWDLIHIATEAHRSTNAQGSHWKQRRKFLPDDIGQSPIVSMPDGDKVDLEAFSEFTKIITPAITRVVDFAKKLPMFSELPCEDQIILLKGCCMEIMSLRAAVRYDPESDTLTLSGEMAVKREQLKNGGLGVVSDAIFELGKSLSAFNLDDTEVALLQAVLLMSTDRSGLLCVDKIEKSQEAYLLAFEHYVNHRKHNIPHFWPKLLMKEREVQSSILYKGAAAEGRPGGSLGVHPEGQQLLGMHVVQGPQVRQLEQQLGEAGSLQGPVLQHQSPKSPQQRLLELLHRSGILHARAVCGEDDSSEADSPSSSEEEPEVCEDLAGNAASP
Description: NVS_NR_hTRa_Antagonist is a biochemical, single-readout assay that uses extracted gene-proteins in a cell-free assay. Measurements were taken 1 hour after chemical dosing in a 384-well plate.NVS_NR_hTRa_Antagonist is one of one assay component(s) measured or calculated from the NVS_NR_hTRa_Antagonist assay. It is designed to make measurements of enzyme-linked immunosorbent assay, a form of binding reporter, as detected with chemiluminescence signals by AlphaLISA immunoassay technology.Data from the assay component NVS_NR_hTRa_Antagonist was analyzed into 1 assay endpoint. This assay endpoint, NVS_NR_hTRa_Antagonist, was analyzed in the positive analysis fitting direction relative to DMSO as the negative control and baseline of activity. Using a type of binding reporter, loss-of-signal activity can be used to understand changes in the binding as they relate to the gene THRA. Furthermore, this assay endpoint can be referred to as a primary readout, because the performed assay has only produced 1 assay endpoint. To generalize the intended target to other relatable targets, this assay endpoint is annotated to the nuclear receptor intended target family, where the subfamily is non-steroidal.
Binding assays used specific radioligands (tritiated, iodinated) with non-radioactive competitive displacement ligands in agonist or antagonist protocols (as indicated) and various reference compounds and inhibitors to titrate specific binding to receptors and transporters. Most enzyme assays (CYPs, kinases, phosphatases, proteases, HDACs) used recombinant protein and specific substrates (fluorescence mostly, some colorimetric and radioactive) and inhibitors, followed by a biochemical separation of substrate and product. All assays for the biochemical HTS were initially run in duplicate at a single concentration (10 uM for CYP450 assays and 25 uM for all others). […] Each assay was run with positive and negative controls, and concurrent controls on every plate. The follow-up (secondary) screen tested active chemical-pairs in concentration series, as well as a few additional assays not tested in the primary screen, some selected negative inactives, and several cases re-run in the concentration series for confirmatory purposes.

| Compound | outcome | AC50 |
| --- | --- | --- |
| O=[N+]([O-])c1c(Cl)c(Cl)c(Cl)c(Cl)c1Cl | inactive |  |
| CC1(C)C(C=C(Cl)Cl)C1C(=O)OC(C#N)c1ccc(F)c(Oc2ccccc2)c1 (centres undefined) | inactive |  |
| COP(=S)(OC)Oc1ccc([N+](=O)[O-])cc1 | inactive |  |
| COc1cc(OC)nc(NC(=O)NS(=O)(=O)c2cc(NC=O)ccc2C(=O)N(C)C)n1 | inactive |  |
| CC[C@H](C)[C@H]1O[C@]2(C=C[C@@H]1C)C[C@@H]1C[C@@H](C/C=C(\C)[C@@H](O[C@H]3C[C@H](OC)[C@@H](O[C@H]4C[C@H](OC)[C@@H](O)[C@H](C)O4)[C@H](C)O3)[C@@H](C)/C=C/C=C3\CO[C@@H]4[C@H](O)C(C)=C[C@@H](C(=O)O1)[C@]34O)O2 (tested in a mixture with another compound) |  | 12 µM (active) |
| CNC(=O)CSP(=S)(OC)OC | inactive |  |
| N#Cc1c(Cl)c(Cl)c(Cl)c(C#N)c1Cl |  | 40.5 µM (active) |
| COc1nn(CSP(=S)(OC)OC)c(=O)s1 | inactive |  |
| O=S(=O)(O)C(F)(F)C(F)(F)C(F)(F)C(F)(F)C(F)(F)C(F)(F)C(F)(F)C(F)(F)F |  | 12 µM (active) |
| O=[N+]([O-])/N=C1\NCCN1Cc1ccc(Cl)nc1 | inactive |  |
| CC(C)(C)C(O)C(Oc1ccc(Cl)cc1)n1cncn1 (centres undefined) | inactive |  |
| CCOc1nc(NC)nc(NC(=O)NS(=O)(=O)c2ccccc2C(=O)OC)n1 | inactive |  |
| COP(=O)(OC)OC=C(Cl)Cl | inactive |  |
| CCCN(CCOc1c(Cl)cc(Cl)cc1Cl)C(=O)n1ccnc1 |  | 6.39 µM (active) |
